# Laboratory results published in the supplement of paper PMC4840960.
# ± gives the standard deviation of the averaged measurements.
# Test system: E18 rat cortical neuron-glia co-culture
# Assay: fiber score / MBP score (myelination specific beyond OL differentiation) (ratio); higher = more myelination-specific MBP alignment
# Conditions: 1 µM; treatment time: 8 days (DIV5-DIV13)
# Method in brief: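 Library compounds were applied at 1 or 5 µM in myelination medium, DIV5 to DIV13, to primary E18 rat cortical co-cultures grown at 20,000 cells/well in 96-well plates. After 4 % paraformaldehyde fixation and MBP/Olig2/DAPI immunostaining, four 10X fields per well in duplicate wells were scored. Each value is continuous MBP fiber length per Olig2+ nucleus divided by thresholded MBP area × intensity per Olig2+ nucleus.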
row,Structure (SMILES),fiber score / MBP score
1,CCCC(=O)O[C@]1(C(=O)COC(=O)CC)CC[C@H]2[C@@H]3CCC4=CC(=O)CC[C@]4(C)[C@H]3[C@@H](O)C[C@@]21C [Hydrocortisone buteprate],1.04
2,Cc1cccc(Nc2ccccc2C(=O)O)c1C [Mefenamic Acid],0.791
3,Cc1ccccc1C(OCCN(C)C)c1ccccc1 (stereo unspecified) [Orphenadrine],0.693 ± 0.21
4,CCCCC(=O)O[C@H]1CC[C@H]2[C@@H]3CCc4cc(O)ccc4[C@H]3CC[C@]12C [Estradiol valerate],1.07
5,CC1(C)S[C@@H]2[C@H](NC(=O)Cc3ccccc3)C(=O)N2[C@H]1C(=O)O [Penicillin G],0.898
6,CN1CCC(=C2c3ccccc3CC(=O)c3sccc32)CC1 [Ketotifen],1.03
7,O=C(CCNNC(=O)c1ccncc1)NCc1ccccc1 [Nialamide],0.859
8,NC12CC3CC(CC(C3)C1)C2 [Amantadine],0.736
9,Cc1onc(-c2c(Cl)cccc2Cl)c1C(=O)N[C@@H]1C(=O)N2[C@@H]1SC(C)(C)[C@@H]2C(=O)O [Dicloxacillin],1.04
10,Cc1cc(NS(=O)(=O)c2ccc(N)cc2)no1 [Sulfamethoxazole],0.955
11,COC(=O)C1=C(C)NC(C)=C(C(=O)OC2CCCN(Cc3ccccc3)C2)C1c1cccc([N+](=O)[O-])c1 (stereo unspecified) [Benidipine],0.524
